Molecules are shown by their SMILES. The panel holds about 83,000 compounds, 20% with a hit somewhere; the sample as a whole holds those more often.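 Plates (96-well) were seeded with cells, treated with compound at one concentration, and incubated for 48 hours before percent growth was determined.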 Values without a mark were called inactive. Activity calls are given as the source filed them.

For the test, the system named is SNB-75 CNS. The test can be described thus: NCI-60 one-dose screen, 48 h (100 = growth as untreated, 0 = no growth, -100 = all killed). Conditions: 10 µM unless noted. As to the method:
Growth inhibition of the SNB-75 human tumor cell line is measured as a screen for anti-cancer activity. Cells are grown in 96 well plates and exposed to the test compound for 48 hours. Compounds are tested at a single concentration, which is 10^-5 M for most compounds. The reported endpoint is percent growth (GI% or GIPRCNT), where numbers from 0 - 100% represent growth inhibition, and numbers from -100% - 0 represent cell death. For example, a value of 40 represents 60% growth inhibition. A value of 0 means no net growth occurred over the course of the experiment. A value of -40 indicates 40% of cells at the beginning of the experiment died by the end of the experiment. A value of -100 means all cells are dead at the end of the experiment.
NCI-60 Human Tumor Cell Lines Screen was performed using the standard one-dose NCI protocol, which is described in more detail at https://dtp.cancer.gov/discovery_development/nci-60/default.htm.
Compounds with GIPRCNT values below 10 were considered active. Activity score was based on GIPRCNT using the following formula: […]
Score is 0 for GIPRCNT values of 100 or above, 50 for GIPRCNT values of 0, and 100 for GIPRCNT values of -100.
With `COc1ccc(-c2ccnc3c(C#N)c(Nc4ccccc4)nn23)cc1OC`, the growth is 51.4%.
As to `Cc1occc1-c1nc2s/c(=C\c3cn(-c4ccccc4)nc3-c3ccccc3)c(=O)n2n1`, the growth was 84%.
For `CS(=O)c1nccc(-c2c(-c3ccc(F)c(OCc4ccccc4)c3)nc3sccn23)n1` (stereo not given) the value was 95.4%; for `NS(=O)(=O)c1ccc(Nc2nc(N/N=C/c3ccc(C(F)(F)F)cc3)nc(Nc3ccccc3)n2)cc1`, 42%; for `COc1ccc(-c2nnc(/N=C3/C(=O)Nc4ccc(Br)cc43)o2)cc1`, 90%.
For the compound `COc1ccc([C@@H]2[C@@H](O)C(=O)N2c2cc(OC)c(OC)c(OC)c2)cc1Cl`, the growth was 53.4%.
For `O=C1c2c(c3c4cccnc4[nH]c3c3ccc4ccccc4c23)C(=O)N1CCN1CCNCC1`, the growth was 84%.
Turning to `COc1ccc(Cn2cc3c(c2-c2cc(OC)c(OC)c(OC)c2)CCCc2cnoc2-3)cc1N`, the growth is -14.5% (active).
As to `C/C(=C(/c1ccc(O)cc1)c1ccc(OCCN2CCCC2)cc1)c1ccc(Cl)cc1`, the growth is 62.5%.
With `C=CCn1c(SCC(=O)Nc2cccc(C(=O)/C=C/c3ccccc3Cl)c2)nc2ccccc2c1=O`, the growth was 70.9%.
With `O=C(Nc1cccc(-c2nc(-c3ccc(NC(=O)c4cccnc4)cc3Cl)no2)c1)Nc1ccc(NC(=O)C2CC2)c(C(F)(F)F)c1` the figure was -73.7% (active).
Regarding `COc1ccc2c(c1)oc1c3[nH]c4ccccc4c3c3c(c21)C(=O)N(O)C3=O`, the growth was 39.7%.
On to `CCOC(=O)c1c(NCC(=O)Nc2cccc([N+](=O)[O-])c2)sc2c1CCCC2`, for which the growth is -48.6% (active).
For `COc1ccc(-c2cc(-c3ccc(Cl)cc3)nc3nc(N)nn23)cc1`, the growth was 104%.
Take `C#CCOc1ccc(C(Nc2ccc(OC)cc2)c2nnnn2C2CCCCC2)cc1` (stereo not given): the growth was 92.6%.
For `COc1ccc(-c2cc(-c3cccc4ccccc34)n3c(n2)nc2ccccc23)cc1OC` the value was 40.7%; for `C#C[C@]1(O)CC[C@H]2[C@@H]3CC=C4c5sc(-c6ccc(OC)cc6)nc5CC[C@]4(C)[C@H]3CC[C@@]21C`, 22.9%.
Consider `COc1ccc([C@H]2[C@H](O)C(=O)N2c2cc(OC)c(OC)c(OC)c2)cc1O`, for which the growth was 45.3%.
Consider `Cc1cc(=O)n2nc(-c3c[nH]c4ccccc34)sc2n1`, for which the growth is 99.8%.
Take `COc1ccc(OC)c(NC2=C(Cl)C(=O)C(C)=C(C)C2=O)c1`: the growth was 71.7%.
As to `CC[C@H](C)[C@H]1NC(=O)[C@@H]([C@H](O)C(C)C)NC(=O)[C@@H](C)N(C)C(=O)[C@H](C)N(C)C(=O)[C@H](CC(C)C)NC(=O)[C@H](CC(C)C)N(C)C(=O)[C@H](C)N(C)C1=O`, the growth is 11.2%.
With `CCc1ccc(NC(=O)N[C@@H](Cc2cccc(F)c2)C(=O)N[C@@H]2C(=O)N3CCC[C@H]3C(=O)N3CCCC[C@H]3C(=O)N[C@@H](CO)C(=O)N3C[C@H](C)C[C@H]3C(=O)O[C@H]2C)c(F)c1` the figure was 26.4%; with `CC(C)Sc1nc(NC2CC2)c(C#N)c(-c2ccccc2)n1`, 34.7%; with `COC[C@@]1(C)CC[C@]2(C)CC[C@]3(C)C(=CC[C@@H]4[C@@]5(C)CCCNC(C)(C)[C@@H]5CC[C@]43C)C2C1` (stereo not given in full), 104%.
As for `O=C1Nc2cc(OC(F)(F)F)ccc2Oc2ccc(-c3ccnc(N4CCNCC4)c3)cc21`, the growth is -5.02% (active).
Regarding `CC(=O)Nc1cccc(-n2cnc3cc(-c4ccc(O)cc4)ccc32)c1`, the growth is -31.7% (active).
In the case of `Cc1csc(Nc2cccc(Nc3nc(C)cs3)c2)n1`, the growth was 97.4%.
Regarding `O=C(NCCCNc1cc(-c2cn(-c3ccccc3)nc2-c2cccc(O)c2)ccn1)Nc1cccc(C(F)(F)F)c1`, the growth is 45%.
As to `CCCCCc1ccc(S(=O)(=O)N(C(C)=O)c2cccc(-c3csc(N(CCN4CCN(C)CC4)C(C)=O)n3)c2)cc1`, the growth is 64%.
Regarding `Cc1ccc(/C=C/CC(=O)Nc2ccc(C(=O)Nc3ccc(F)cc3N)cc2)cn1`, the growth is 74.8%.
Take `CCC(=O)Nc1cc(Nc2cc(NC3CC3)n3ncc(C#N)c3n2)ccc1C`: the growth was -9.89% (active).
Take `COc1ccc(/C=C/C(=O)c2nnn(-c3ccc(C(=O)O)cc3)c2C)cc1OC`: the growth is 99.1%.
For `CC(=O)NC(C)(C)C(=O)N[C@@H](C)C(=O)NC(C)(C)C(=O)N[C@@H](C)C(=O)NC(C)(C)C(=O)N[C@@H](C)C(=O)N[C@@H](CCC(N)=O)C(=O)NC(C)(C)C(=O)N[C@H](C(=O)NC(C)(C)C(=O)NCC(=O)N[C@@H](CC(C)C)C(=O)NC(C)(C)C(=O)N1CCC[C@H]1C(=O)N[C@H](C(=O)NC(C)(C)C(=O)NC(C)(C)C(=O)N[C@@H](CCC(N)=O)C(=O)N[C@@H](CCC(N)=O)C(=O)N[C@H](CO)CC1CCCCC1)C(C)C)C(C)C` the value was 19.7% [5 µM]; for `COC(=O)Nc1ccc(-c2nc(-c3cccc(O)c3)c(-c3ccnc(Br)c3)[nH]2)cc1`, 3.12% (active).
With `Nc1nc(N)c2c(n1)NC(c1ccccc1)CC(c1ccc(Nc3nc(NCCO)nc(Nc4ccc(Cl)cc4)n3)cc1)=N2` (stereo not given) the figure was 112%; with `COc1ccc(Oc2ccc(C3CC(c4cc(OC)c(OC)c(OC)c4)=NN3C(C)=O)cc2)cc1` (stereo not given), 46%.
With `CCOC(=O)c1c(NCC(=O)Nc2ccc(Br)cc2)sc2c1CCCC2` the figure was 46.2%.
For the compound `CCOC(=O)c1nn(-c2ccc(C)cc2)c(=O)c2c(N)c(C#N)c(-c3ccc(OC)cc3)cc12`, the growth is 67.3%.
For the compound `COc1cc(C2=NN(C(C)=O)C(c3ccc(N4CCOCC4)cc3)C2)cc(OC)c1OC` (stereo not given), the growth is 96%.
In the case of `COc1cc(/C=N/Nc2ccnc3cc(Cl)ccc23)cc(OC)c1O`, the growth was -81.5% (active).

The values above are taken from PubChem BioAssay (NCI).
